Reference: PubChem BioAssay AID504577 (NMMLSC, 2011)
Screen size: about 350,000 compounds; about 1,300 (0.37%) were called active. This is one part of a sample in which actives are shown more often than they occur. A number with no mark means an inactive call. No stated cut-off is given here; in the data, active means response mostly above about 7.3% (no sharp cut-off); inactive means mostly below about 5.4%.

test: regulators of yeast V-ATPase proton pumping, primary screen, pHLuorin cytosolic pH fluorescence (AID 504577); further: actives read high; settings: S. cerevisiae, at 10 µM, stronger effect = higher value

Row | Structure (SMILES) | response
1 | COc1ccc(N2C(=O)C(CC(=O)Nc3ccc(F)cc3)N(CCc3cccs3)C2=O)cc1 (centres undefined) | -0.54%
2 | COc1ccc(NC(=O)CCC(=O)Nc2nnc(C3CCCCC3)s2)cc1 | -2.38%
3 | Cc1cc(C(C)(C)C)cc(S(=O)(=O)Nc2ccc(C(=O)O)cc2)c1C | -1.72%
4 | COc1cccc(N2CCN(C(=O)Nc3ccc4c(c3)NC(=O)CO4)CC2)c1 | 0.53%
5 | COc1ccc2nc(N3C(=O)C(O)=C(C(=O)c4ccco4)C3c3ccco3)sc2c1 (centres undefined) | -1.37%
6 | CCN(CC)CCN(C(=O)c1cccc([N+](=O)[O-])c1)c1nc2ccc(OC)cc2s1 | -1.21%
7 | Cc1occc1C(=O)Nc1nnc(C2CCCCC2)s1 | 10% (active)
8 | CCOC(=O)C(C)n1cnc2c(nnn2-c2cccc(OC)c2)c1=O (centres undefined) | 1.26%
9 | COc1ccc(Cc2nnc(NC(=O)c3cc(OC)c(OC)c(OC)c3)s2)cc1OC | -0.03%
10 | CCN(CC(=O)Nc1c(F)cccc1F)C(=O)c1ccc(-c2ccc(C(C)=O)cc2)o1 | 0.89%
11 | CSc1sc(C)cc1C1C(C#N)=C(N)N(c2cccnc2)C2=C1C(=O)CCC2 (centres undefined) | -0.16%
12 | CNC(=O)c1csc(-c2ccccc2)n1 | -0.68%
13 | Cc1cc(C(=O)NC2CCN(Cc3ccccc3)CC2)n[nH]1 | 4.4%
14 | O=C(c1ccc(=O)oc1)N1CCC(C(O)(c2ccccc2)c2ccccc2)CC1 | 2.64%
15 | COc1ccc(N2CCN(C(=O)CCNC(=O)c3ccc(Br)cc3)CC2)cc1 | -3.69%
16 | Cc1cc(=O)n2nc(N3CCCC3C(=O)NCCCN3CC(C)CC(C)C3)sc2n1 (centres undefined) | -2.96%
17 | C/C(N)=C(/C#N)C(=O)COC(=O)C1=NN(c2ccccc2)C(=O)CC1 | 1.14%
18 | O=C(COc1ncnc2c(Cl)cc(Cl)cc12)N1CCN(S(=O)(=O)c2ccccc2)CC1 | 2.02%
19 | COc1ccccc1CNC(=O)COC(=O)c1sc(C)nc1C | 9.53% (active)
20 | CC1=C/C(=N\OS(=O)(=O)c2ccccc2)C=CC1=O | 32.8% (active)

Row | Structure (SMILES) | response
21 | CC1(c2nnc(-c3ccncc3)o2)CC(c2cccnc2)=NO1 (centres undefined) | 0.16%
22 | CCCc1cc(=O)oc2cc(OCC(=O)Nc3ccc(CN4CCOCC4)cc3)c(Cl)cc12 | -2.48%
23 | O=C(Nc1ccc(N2CCOCC2)cc1)c1ccc(-c2ccccc2[N+](=O)[O-])o1 | -1.06%
24 | CCOC(=O)C1(Cc2ccc(O)cc2)NC(c2ccccc2F)C2C(=O)N(C)C(=O)C21 (centres undefined) | 16.1% (active)
25 | Cc1nnsc1C(=O)N/N=C/c1cccc(C(F)(F)F)c1 | 3.26%
26 | CN(C)S(=O)(=O)c1cc(C(=O)Nc2ccn(C)n2)c(Cl)cc1Cl | -0.21%
27 | O=C(C1=C[C@H](c2ccc(C(F)(F)F)cc2)C[C@H](OCc2ccc(CO)cc2)O1)N1CCN(Cc2ccccc2)CC1 | 3.16%
28 | COc1cc(=O)[nH]c(=O)n1C(=O)Cc1ccccc1 | -1.96%
29 | c1ccc(CNc2ncnc3[nH]ncc23)cc1 | -0.7%
30 | COCCNc1nc2nonc2nc1N(C)Cc1ccc(C)cc1 | -1.45%
31 | CCSC1=NCCN1C(=O)c1ccc(S(=O)(=O)N(CC)CC)cc1 | 2.02%
32 | CCCSc1ccc([C@H]2N[C@@](Cc3ccccc3)(C(=O)OC)[C@H]3C(=O)N(C)C(=O)[C@@H]23)cc1 | -2.76%
33 | O=C(CNC(=O)c1cc(S(=O)(=O)N2CCOCC2)ccc1N1CCCC1)Nc1ccc(F)c(F)c1 | -1.89%
34 | Nn1c(SCc2ccccc2)nnc1C1CCCCC1 | -2.46%
35 | COc1cc(NC(=O)CSc2nnc3ccc(-c4ccncc4)nn23)cc(OC)c1 | -1.89%
36 | Cc1ccccc1NC(=O)N1CCCC1C(=O)NCc1ccccc1 (centres undefined) | -1.65%
37 | O=C(CCCN1C(=O)c2ccccc2C1=O)Oc1ccc(Cl)cc1 | 8.16%
38 | Nc1c(-c2ccccc2)nnn1Cc1ccccc1 | -5.08%
39 | Cc1ccc(-n2nc(C)c(/C=N/NC(=O)c3cccs3)c2Cl)cc1 | 1.32%
40 | NS(=O)(=O)c1ccc(CCNC(=O)c2ccc([N+](=O)[O-])cc2[N+](=O)[O-])cc1 | 0.09%

Row | Structure (SMILES) | response
41 | COc1ccc2nc(N3CCN(C(=O)c4ccc([N+](=O)[O-])o4)CC3)sc2c1 | 27.1% (active)
42 | COC(=O)c1c(NC(=O)COc2ccc(Cl)cc2Cl)sc2c1CC(C)(C)NC2(C)C | 4.61%
43 | COc1ccc(OC)c(CNC(=O)CCc2nc(-c3cccs3)no2)c1 | -0.51%
44 | CNC(=O)c1csc(Cc2c(Cl)sc3ccc(Cl)cc23)n1 | 12.4% (active)
45 | Cc1cccc2c1cnn2C(=O)CCC(=O)NC1CCCCC1 | -0.13%
46 | OCc1nc(CO)n(Cc2ccccc2)n1 | 12.8% (active)
47 | O=C(O)CC12CC3CC(C1)CC(n1ncc(NCc4ccc(F)cc4)c(Cl)c1=O)(C3)C2 | 1.78%
48 | COc1cc(CN2CCCC(C(=O)c3ccc(SC)cc3)C2)cc(Cl)c1O (centres undefined) | 13.8% (active)
49 | Cc1c(Cl)cccc1NC(=O)[C@@]1(CC(=O)O)CC(/C=C/c2ccccc2)=NO1 | -1.98%
50 | CC(C)CCN1C(=O)c2ccc(C(=O)Nc3cccc(S(N)(=O)=O)c3)cc2C1=O | 14.3% (active)
51 | CCc1ccc(CNC(=O)CCc2nc(-c3cccs3)no2)cc1 | 10.8% (active)
52 | CCCn1c(C(C)Nc2nc(-c3ccc(C)cc3)cs2)nc2cc(Cl)c(N3CCCCC3)cc21 (centres undefined) | -1.24%
53 | CC(C)c1ccc(OCC(O)CN2CCN(c3ccccn3)CC2)cc1 (centres undefined) | 1.79%
54 | O=C(CSc1nnc2ccc(-c3ccncc3)nn12)N1CCCCC1 | 2.79%
55 | COc1ccc(/C=N/NC(=O)c2cccc(C(F)(F)F)c2)cc1 | 13.1% (active)
56 | COc1cccc(OC)c1C(=O)OCC(=O)/C(C#N)=C(\C)N | 6.97% (active)
57 | COc1ccc(CCc2nc(-c3cccs3)no2)cc1 | 1.75%
58 | O=C(C1=C[C@H](c2coc3ccccc3c2=O)C[C@H](OCc2ccc(CO)cc2)O1)N1CCN(Cc2ccccc2)CC1 | 2.61%
59 | O=C(OCCN1C(=O)c2ccccc2C1=O)Oc1ccccc1 | -2.47%
